Source: publication PMC5700166

These sequences were tested against GST-Hu-p50 (Homo sapiens, UniProt P19838 7-356) (assay: protein-binding microarray (PBM); PBM: ~300 nM protein, 6 mM HEPES pH 7.8, 80 mM KCl, 0.5 mM EDTA, 0.5 mM EGTA, 6% glycerol, 35 ng/ul poly-dIdC, 1% milk, 1 h, room temperature; Ap Aiptasia and Nv Nematostella (sea anemones) / Co Capsaspora / Aq Amphimedon (sponge) / Dm Drosophila / Hu human; RHD is the Rel homology domain; high values mean tight binding). Details: dsDNA, one strand shown.
Sequence of GST-Hu-p50 (P19838 7-356): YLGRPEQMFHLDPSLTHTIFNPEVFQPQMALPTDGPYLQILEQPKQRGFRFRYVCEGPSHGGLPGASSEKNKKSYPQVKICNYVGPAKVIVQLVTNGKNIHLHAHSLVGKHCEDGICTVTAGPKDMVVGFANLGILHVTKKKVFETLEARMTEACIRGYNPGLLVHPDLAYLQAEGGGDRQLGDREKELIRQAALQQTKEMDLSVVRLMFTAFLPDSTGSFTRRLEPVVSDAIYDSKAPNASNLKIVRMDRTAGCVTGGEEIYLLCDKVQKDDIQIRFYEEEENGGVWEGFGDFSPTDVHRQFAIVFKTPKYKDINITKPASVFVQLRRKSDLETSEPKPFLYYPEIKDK

Row | Sequence | binding signal [z-score]
1 | CCGATTAACATCAGGGAAAAAAATGATGTTAATCGGGTCTTGATTCGCTTGACGCTGCTG | 4.58
2 | CCGATTAACATCAGGAAAAACCATGATGTTAATCGGGTCTTGATTCGCTTGACGCTGCTG | 1.05
3 | CCGATTAACATCACGGGATTTTCTGATGTTAATCGGGTCTTGATTCGCTTGACGCTGCTG | 4
4 | CCGATTAACATCAGGGCATTACCTGATGTTAATCGGGTCTTGATTCGCTTGACGCTGCTG | 1.4
5 | CCGATTAACATCAGGTAACCCCATGATGTTAATCGGGTCTTGATTCGCTTGACGCTGCTG | 1.35
6 | CCGATTAACATCAATAAATTTCCTGATGTTAATCGGGTCTTGATTCGCTTGACGCTGCTG | 1.15
7 | CCGATTAACATCAGGGGCCGTAATGATGTTAATCGGGTCTTGATTCGCTTGACGCTGCTG | 1.41
8 | CCGATTAACATCAGATTATCCCCTGATGTTAATCGGGTCTTGATTCGCTTGACGCTGCTG | 4.03
9 | CCGATTAACATCATGGGGTGTGCTGATGTTAATCGGGTCTTGATTCGCTTGACGCTGCTG | 1.49
10 | CCGATTAACATCATTAATGACGGTGATGTTAATCGGGTCTTGATTCGCTTGACGCTGCTG | 1.09
11 | CCGATTAACATCAGGGAAGGACCTGATGTTAATCGGGTCTTGATTCGCTTGACGCTGCTG | 1.18
12 | CCGATTAACATCAGGGGTAACACTGATGTTAATCGGGTCTTGATTCGCTTGACGCTGCTG | 1.68
13 | CCGATTAACATCACCCATTTCCGTGATGTTAATCGGGTCTTGATTCGCTTGACGCTGCTG | 1.88
14 | CCGATTAACATCACCCGAGTGCGTGATGTTAATCGGGTCTTGATTCGCTTGACGCTGCTG | 1.1
15 | CCGATTAACATCAGGAAAGTACCTGATGTTAATCGGGTCTTGATTCGCTTGACGCTGCTG | 5.16
16 | CCGATTAACATCATGAAGACCCCTGATGTTAATCGGGTCTTGATTCGCTTGACGCTGCTG | 1.77
17 | CCGATTAACATCAAAAATTTCCGTGATGTTAATCGGGTCTTGATTCGCTTGACGCTGCTG | 1.34
18 | CCGATTAACATCAGGGGAAAGCATGATGTTAATCGGGTCTTGATTCGCTTGACGCTGCTG | 4.81
19 | CCGATTAACATCACAGATTTCCCTGATGTTAATCGGGTCTTGATTCGCTTGACGCTGCTG | 4.4
20 | CCGATTAACATCACACCCCAACATGATGTTAATCGGGTCTTGATTCGCTTGACGCTGCTG | 1.05

Row | Sequence | binding signal [z-score]
21 | CCGATTAACATCAACCCCGTTTCTGATGTTAATCGGGTCTTGATTCGCTTGACGCTGCTG | 1.79
22 | CCGATTAACATCAAGGGAAAAAATGATGTTAATCGGGTCTTGATTCGCTTGACGCTGCTG | 4.89
23 | CCGATTAACATCAGGGGAACTCATGATGTTAATCGGGTCTTGATTCGCTTGACGCTGCTG | 4.82
24 | CCGATTAACATCAGGCATGCCCCTGATGTTAATCGGGTCTTGATTCGCTTGACGCTGCTG | 1.89
25 | CCGATTAACATCAAAAAATTACCTGATGTTAATCGGGTCTTGATTCGCTTGACGCTGCTG | 4.27
26 | CCGATTAACATCACGGAAATTTCTGATGTTAATCGGGTCTTGATTCGCTTGACGCTGCTG | 1.83
27 | CCGATTAACATCAGGGGAAGCACTGATGTTAATCGGGTCTTGATTCGCTTGACGCTGCTG | 5.16
28 | CCGATTAACATCAGGACAATCCCTGATGTTAATCGGGTCTTGATTCGCTTGACGCTGCTG | 1.84
29 | CCGATTAACATCAGGAATCCCACTGATGTTAATCGGGTCTTGATTCGCTTGACGCTGCTG | 1.55
30 | CCGATTAACATCAAGGAAATTCCTGATGTTAATCGGGTCTTGATTCGCTTGACGCTGCTG | 1.33
31 | CCGATTAACATCAGGGAACGCCCTGATGTTAATCGGGTCTTGATTCGCTTGACGCTGCTG | 2.04
32 | CCGATTAACATCAGCTGAGTAGGTGATGTTAATCGGGTCTTGATTCGCTTGACGCTGCTG | 1.45
33 | CCGATTAACATCAATCAGCGGGGTGATGTTAATCGGGTCTTGATTCGCTTGACGCTGCTG | 1.52
34 | CCGATTAACATCACCCAAAGTTTTGATGTTAATCGGGTCTTGATTCGCTTGACGCTGCTG | 1.11
35 | CCGATTAACATCAAAGGGAATTCTGATGTTAATCGGGTCTTGATTCGCTTGACGCTGCTG | 4.99
36 | CCGATTAACATCAAATAATTCCCTGATGTTAATCGGGTCTTGATTCGCTTGACGCTGCTG | 5.03
37 | CCGATTAACATCAAGCCCCCCCATGATGTTAATCGGGTCTTGATTCGCTTGACGCTGCTG | 3.88
38 | CCGATTAACATCAAATTTCCAGGTGATGTTAATCGGGTCTTGATTCGCTTGACGCTGCTG | 1.2
39 | CCGATTAACATCAATGGAATTCCTGATGTTAATCGGGTCTTGATTCGCTTGACGCTGCTG | 1.48
40 | CCGATTAACATCAGGGGTATACCTGATGTTAATCGGGTCTTGATTCGCTTGACGCTGCTG | 1.99
